Experimental data taken from the supplement of paper PMC10849652.
Of roughly 7,900 targets only a part is listed; those with a hit were picked by preference. About 0.6% of all pairs of compound and target were hits. A number with no mark means an inactive call.

What was measured:
Assay in all cases: log2 fold change, soluble protein after heating vs DMSO (PISA); higher = thermal stabilisation; K562 cells, 10 uM, 30 min; active = over 0.2 and 3.5 SD of the protein, either way, in both replicates (recomputed)
[1] = compound: C1=CC=C(C=C1)[C@H](COC2=CC3=C(C=C2)NC(=O)N3)NC(=O)C4=CC=CN(C4=O)CC5=CC(=C(C=C5)F)F
How it was run: (§1)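 Thermal stability values are relative to control samples and come from duplicates. They are expressed as log2 fold changes. For measurement, K562 cells (2×10^6 cells/mL) received 10 μM compound for 30 min, and aliquots were heated for 3 min over 48°C-58°C, pooled, and extracted at 4°C in PBS with 0.5% NP-40. Soluble protein, the supernatant after 21,000xg for 90 min, was quantified by TMTpro 16plex LC-MS/MS with equalised channel sums.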

[2] = compound: CC1=C(SC2=C1C(=N[C@H](C3=NN=C(N32)C)CC(=O)N)C4=CC=C(C=C4)Cl)C
How it was run: as §1

[3] = compound: CC1=C2C(=CC=C1)N=C(N(C2=O)C3=CC=CC=C3C)CN4C=NC5=C(N=CN=C54)N
How it was run: as §1

[4] = compound: Cc1sc2c(c1C)C(c1ccc(Cl)cc1)=N[C@@H](CC(=O)OC(C)(C)C)c1nnc(C)n1-2
How it was run: as §1

[5] = compound: c1ccc([C@@H]2C[C@H]2NC2CCNCC2)cc1
How it was run: as §1

Sequence of UniProt O95747 (O95747 whole entry, looked up): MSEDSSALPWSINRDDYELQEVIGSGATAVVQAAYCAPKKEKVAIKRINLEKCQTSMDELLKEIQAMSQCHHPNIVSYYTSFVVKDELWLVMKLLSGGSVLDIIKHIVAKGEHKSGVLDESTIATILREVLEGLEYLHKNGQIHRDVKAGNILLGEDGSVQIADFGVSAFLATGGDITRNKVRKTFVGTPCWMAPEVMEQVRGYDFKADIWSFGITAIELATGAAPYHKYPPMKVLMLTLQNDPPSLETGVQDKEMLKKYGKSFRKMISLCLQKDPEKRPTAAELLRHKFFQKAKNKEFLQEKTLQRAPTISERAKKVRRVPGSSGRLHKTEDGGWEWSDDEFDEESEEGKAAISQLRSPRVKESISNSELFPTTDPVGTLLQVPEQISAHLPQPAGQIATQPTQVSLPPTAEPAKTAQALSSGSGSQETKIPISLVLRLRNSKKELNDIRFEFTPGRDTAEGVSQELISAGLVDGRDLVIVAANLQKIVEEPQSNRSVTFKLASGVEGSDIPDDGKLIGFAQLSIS
Sequence of UniProt Q8NCF5 (Q8NCF5 whole entry, looked up): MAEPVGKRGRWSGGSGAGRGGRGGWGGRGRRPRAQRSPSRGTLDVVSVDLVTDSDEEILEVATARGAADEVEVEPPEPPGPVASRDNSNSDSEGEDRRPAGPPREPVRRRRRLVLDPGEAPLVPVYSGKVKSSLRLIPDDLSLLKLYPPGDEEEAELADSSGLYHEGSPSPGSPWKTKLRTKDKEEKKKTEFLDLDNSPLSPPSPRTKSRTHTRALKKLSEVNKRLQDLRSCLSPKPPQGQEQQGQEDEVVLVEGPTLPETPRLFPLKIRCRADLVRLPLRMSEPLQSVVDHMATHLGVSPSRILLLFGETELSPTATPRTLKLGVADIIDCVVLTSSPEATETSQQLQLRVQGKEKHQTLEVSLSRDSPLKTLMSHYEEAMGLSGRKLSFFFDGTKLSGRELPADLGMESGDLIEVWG
Sequence of UniProt O75438 (O75438 whole entry, looked up): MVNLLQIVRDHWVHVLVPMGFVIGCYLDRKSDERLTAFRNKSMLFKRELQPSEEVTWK
Sequence of UniProt Q6VY07 (Q6VY07 whole entry, looked up): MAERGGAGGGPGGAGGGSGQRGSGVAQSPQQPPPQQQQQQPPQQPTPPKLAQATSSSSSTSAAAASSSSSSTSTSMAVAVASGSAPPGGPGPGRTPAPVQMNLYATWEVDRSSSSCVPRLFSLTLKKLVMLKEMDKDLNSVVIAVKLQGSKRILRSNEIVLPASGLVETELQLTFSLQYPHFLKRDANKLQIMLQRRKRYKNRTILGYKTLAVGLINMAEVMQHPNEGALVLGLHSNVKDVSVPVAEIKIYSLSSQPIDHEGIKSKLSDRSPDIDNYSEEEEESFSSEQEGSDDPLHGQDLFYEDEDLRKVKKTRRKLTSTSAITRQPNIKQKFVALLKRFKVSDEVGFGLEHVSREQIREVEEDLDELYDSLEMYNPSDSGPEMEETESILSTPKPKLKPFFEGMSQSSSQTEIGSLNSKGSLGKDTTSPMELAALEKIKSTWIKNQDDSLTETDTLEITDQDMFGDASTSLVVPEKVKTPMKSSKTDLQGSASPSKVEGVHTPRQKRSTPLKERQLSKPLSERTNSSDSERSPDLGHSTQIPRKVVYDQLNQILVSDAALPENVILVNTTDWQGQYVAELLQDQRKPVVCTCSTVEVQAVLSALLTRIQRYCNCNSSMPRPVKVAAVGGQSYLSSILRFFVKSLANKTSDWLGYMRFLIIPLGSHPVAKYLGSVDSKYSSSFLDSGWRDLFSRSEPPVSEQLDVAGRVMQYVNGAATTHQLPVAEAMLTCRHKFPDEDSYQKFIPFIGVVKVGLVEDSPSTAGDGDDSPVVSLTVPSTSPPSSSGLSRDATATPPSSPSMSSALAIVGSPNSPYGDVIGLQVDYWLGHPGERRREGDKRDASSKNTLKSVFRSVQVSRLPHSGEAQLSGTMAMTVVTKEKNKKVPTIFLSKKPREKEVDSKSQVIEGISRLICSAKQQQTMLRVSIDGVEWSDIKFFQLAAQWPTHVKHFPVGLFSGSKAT
Sequence of UniProt Q15738 (Q15738 whole entry, looked up): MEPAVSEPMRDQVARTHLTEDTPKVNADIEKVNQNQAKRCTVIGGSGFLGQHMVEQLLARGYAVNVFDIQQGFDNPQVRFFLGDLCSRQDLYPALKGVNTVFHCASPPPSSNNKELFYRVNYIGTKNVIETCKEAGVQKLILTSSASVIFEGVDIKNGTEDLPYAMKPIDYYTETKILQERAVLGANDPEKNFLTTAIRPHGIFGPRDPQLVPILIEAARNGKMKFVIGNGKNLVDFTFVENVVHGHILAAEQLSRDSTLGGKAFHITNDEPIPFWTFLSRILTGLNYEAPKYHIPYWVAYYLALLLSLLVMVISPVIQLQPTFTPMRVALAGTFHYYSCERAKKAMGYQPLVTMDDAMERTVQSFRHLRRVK
Sequence of UniProt Q9BRP4 (Q9BRP4 whole entry, looked up): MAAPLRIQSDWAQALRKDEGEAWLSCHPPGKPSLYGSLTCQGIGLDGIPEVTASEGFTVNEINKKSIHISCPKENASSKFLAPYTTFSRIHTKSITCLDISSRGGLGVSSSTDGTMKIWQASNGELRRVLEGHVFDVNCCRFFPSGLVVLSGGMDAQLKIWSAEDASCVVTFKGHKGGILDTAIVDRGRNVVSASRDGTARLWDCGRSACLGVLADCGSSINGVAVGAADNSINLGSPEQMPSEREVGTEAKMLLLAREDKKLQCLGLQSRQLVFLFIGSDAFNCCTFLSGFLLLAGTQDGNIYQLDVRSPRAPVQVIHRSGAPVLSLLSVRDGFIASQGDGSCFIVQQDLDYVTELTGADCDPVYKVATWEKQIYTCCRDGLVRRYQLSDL
Sequence of UniProt Q9BS92 (Q9BS92 whole entry, looked up): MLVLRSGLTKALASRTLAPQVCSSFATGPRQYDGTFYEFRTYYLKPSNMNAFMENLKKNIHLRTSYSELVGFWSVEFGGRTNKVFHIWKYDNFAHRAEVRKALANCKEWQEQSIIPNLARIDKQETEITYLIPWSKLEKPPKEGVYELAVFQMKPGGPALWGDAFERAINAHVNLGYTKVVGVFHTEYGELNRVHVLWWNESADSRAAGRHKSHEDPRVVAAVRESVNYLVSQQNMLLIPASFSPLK
Sequence of UniProt Q330K2 (Q330K2 whole entry, looked up): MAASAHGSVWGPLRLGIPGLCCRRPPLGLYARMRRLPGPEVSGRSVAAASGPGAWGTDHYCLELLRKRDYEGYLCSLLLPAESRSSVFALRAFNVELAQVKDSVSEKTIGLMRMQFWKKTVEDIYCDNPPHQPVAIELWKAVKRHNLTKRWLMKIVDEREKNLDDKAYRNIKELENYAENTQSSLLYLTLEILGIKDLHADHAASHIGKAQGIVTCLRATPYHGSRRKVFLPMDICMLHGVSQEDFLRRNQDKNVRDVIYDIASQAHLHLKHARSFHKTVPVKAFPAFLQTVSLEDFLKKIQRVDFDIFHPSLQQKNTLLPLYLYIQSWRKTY
Sequence of UniProt P52701 (P52701 whole entry, looked up): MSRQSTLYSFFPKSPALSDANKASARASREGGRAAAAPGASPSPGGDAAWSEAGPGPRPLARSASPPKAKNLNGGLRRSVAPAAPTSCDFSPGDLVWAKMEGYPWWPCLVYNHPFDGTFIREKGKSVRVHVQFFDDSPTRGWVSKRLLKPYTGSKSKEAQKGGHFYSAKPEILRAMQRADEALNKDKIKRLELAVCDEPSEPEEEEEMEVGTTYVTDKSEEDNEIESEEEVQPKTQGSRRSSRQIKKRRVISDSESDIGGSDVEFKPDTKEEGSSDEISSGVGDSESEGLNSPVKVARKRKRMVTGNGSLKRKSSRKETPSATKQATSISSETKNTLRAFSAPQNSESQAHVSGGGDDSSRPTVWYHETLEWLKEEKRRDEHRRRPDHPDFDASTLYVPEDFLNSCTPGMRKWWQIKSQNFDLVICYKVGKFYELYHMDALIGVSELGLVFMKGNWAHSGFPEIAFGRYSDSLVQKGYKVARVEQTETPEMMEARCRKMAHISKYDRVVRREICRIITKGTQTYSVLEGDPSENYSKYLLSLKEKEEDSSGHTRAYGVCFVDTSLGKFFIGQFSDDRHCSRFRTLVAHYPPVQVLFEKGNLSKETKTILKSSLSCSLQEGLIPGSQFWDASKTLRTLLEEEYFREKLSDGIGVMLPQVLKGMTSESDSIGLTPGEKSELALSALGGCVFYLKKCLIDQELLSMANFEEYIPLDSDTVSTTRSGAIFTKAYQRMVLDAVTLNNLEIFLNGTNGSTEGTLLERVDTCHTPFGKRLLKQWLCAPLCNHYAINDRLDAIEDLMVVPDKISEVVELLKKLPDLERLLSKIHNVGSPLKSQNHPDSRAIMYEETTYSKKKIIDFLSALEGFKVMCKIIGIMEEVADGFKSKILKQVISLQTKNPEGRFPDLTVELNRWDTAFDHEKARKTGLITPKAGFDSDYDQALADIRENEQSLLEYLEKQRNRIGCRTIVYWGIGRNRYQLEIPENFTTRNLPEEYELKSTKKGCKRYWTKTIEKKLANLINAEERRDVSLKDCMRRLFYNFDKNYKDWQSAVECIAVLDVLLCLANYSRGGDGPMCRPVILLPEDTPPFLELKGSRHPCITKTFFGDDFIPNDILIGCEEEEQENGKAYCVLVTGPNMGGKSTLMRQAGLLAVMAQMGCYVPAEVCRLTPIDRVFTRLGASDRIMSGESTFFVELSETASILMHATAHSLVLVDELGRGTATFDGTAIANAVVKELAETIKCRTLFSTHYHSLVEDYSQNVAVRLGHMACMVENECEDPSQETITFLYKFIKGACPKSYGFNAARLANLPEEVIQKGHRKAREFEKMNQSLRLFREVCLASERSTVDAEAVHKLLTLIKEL
Sequence of UniProt P00846 (P00846 whole entry, looked up): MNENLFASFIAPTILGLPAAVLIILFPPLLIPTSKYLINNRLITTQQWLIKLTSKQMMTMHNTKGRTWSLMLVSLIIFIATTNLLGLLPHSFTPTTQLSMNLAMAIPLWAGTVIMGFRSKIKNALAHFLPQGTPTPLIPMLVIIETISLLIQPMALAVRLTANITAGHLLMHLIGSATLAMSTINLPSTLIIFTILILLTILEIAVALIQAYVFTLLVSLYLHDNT

| Target | log2 fold change [1] | log2 fold change [2] | log2 fold change [3] | log2 fold change [4] | log2 fold change [5] |
| --- | --- | --- | --- | --- | --- |
| NIPSNAP3B (UniProt Q9BS92) | 0.045 | -0.031 | 0.017 | -0.021 | 0.099 |
| NDUFAF6 (UniProt Q330K2) | -0.048 | 0.003 | -0.006 | 0.063 | 0.024 |
| NCAPH (UniProt Q15003) | -0.067 | 0.011 | 0.109 | -0.007 | 0.001 |
| NDUFB1 (UniProt O75438) | -0.004 | -0.059 | -0.056 | -0.138 | 0.055 |
| MOV10 (UniProt Q9HCE1) | 0.067 | -0.095 | -0.095 | 0.145 | 0.057 |
| MRPS16 (UniProt Q9Y3D3) | -0.006 | -0.033 | -0.009 | 0.014 | -0.074 |
| NUP98 (UniProt P52948) | -0.041 | 0.032 | 0.071 | -0.005 | -0.011 |
| NUDT16 (UniProt Q96DE0) | 0.029 | 0.085 | -0.045 | -0.075 | -0.006 |
| NDUFA4 (UniProt O00483) | 0 | 0.005 | 0.014 | -0.031 | 0.046 |
| NDUFA9 (UniProt Q16795) | -0.005 | 0.075 | 0.078 | -0.014 | -0.054 |
| NUMA1 (UniProt Q14980) | 0.027 | -0.05 | -0.009 | 0.022 | 0.014 |
| NOS1AP (UniProt O75052) | -0.109 | 0.025 | 0.362 | -0.141 | -0.178 |
| NME1 isoform 2 (UniProt P15531) | 0.095 | 0.142 | 0.069 | 0.033 | -0.108 |
| MT-ATP6 (UniProt P00846) | -0.828 (active) | -0.065 | 0.076 | -0.223 | -0.035 |
| NBN (UniProt O60934) | 0.002 | 0.032 | 0.036 | -0.004 | -0.001 |
| PACS1 (UniProt Q6VY07) | -0.02 | 0.042 | 0.033 | 0.002 | -0.014 |
| NEDD4L (UniProt Q96PU5) | 0.014 | 0.038 | 0.039 | 0.054 | 0.027 |
| OTUD4 (UniProt Q01804) | 0.033 | -0.034 | -0.05 | 0.111 | 0.011 |
| OAT (UniProt P04181) | -0.019 | 0.083 | 0.05 | -0.024 | -0.045 |
| MRPS31 (UniProt Q92665) | -0.042 | 0.028 | 0.021 | 0.044 | -0.031 |
| OSTC (UniProt Q9NRP0) | -0.031 | 0.048 | 0.063 | -0.213 | 0.048 |
| NFATC2 (UniProt Q13469) | -0.063 | 0.097 | 0.077 | 0.023 | 0.021 |
| ORC3 isoform 2 (UniProt Q9UBD5) | -0.098 | 0.032 | 0.107 | 0.013 | -0.079 |
| MYL12B (UniProt O14950) | 0.028 | 0.054 | 0.009 | -0.025 | -0.077 |
| NCBP2AS2 (UniProt Q69YL0) | 0.02 | 0.019 | 0.048 | -0.038 | -0.003 |
| PAAF1 (UniProt Q9BRP4) | -0.012 | 0.043 | 0.076 | -0.014 | 0.008 |
| NFATC2IP (UniProt Q8NCF5) | -0.051 | 0.18 | 0.039 | -0.088 | 0.156 |

| Target | log2 fold change [1] | log2 fold change [2] | log2 fold change [3] | log2 fold change [4] | log2 fold change [5] |
| --- | --- | --- | --- | --- | --- |
| MRPS12 (UniProt O15235) | 0.019 | -0.121 | -0.176 | 0.093 | 0.061 |
| NCK1 (UniProt P16333) | -0.077 | 0.025 | 0.168 | 0.044 | -0.085 |
| NDUFA7 (UniProt O95182) | 0.007 | 0.002 | 0.007 | 0.008 | 0.034 |
| MTFR1L (UniProt Q9H019) | -0.036 | -0.009 | 0.066 | 0.048 | 0.028 |
| NPC1 (UniProt O15118) | -0.034 | -0.038 | -0.017 | 0.009 | 0.049 |
| MT-ND2 (UniProt P03891) | 0.023 | 0.123 | -0.118 | -0.03 | -0.003 |
| OSBPL8 (UniProt Q9BZF1) | -0.051 | -0.071 | 0.007 | -0.018 | -0.002 |
| PAFAH2 (UniProt Q99487) | -0.191 | 0.016 | 0.066 | -0.117 | -0.141 |
| NUDT1 (UniProt P36639) | 0.556 | -0.043 | 0.048 | -0.137 | 0.038 |
| OXA1L (UniProt Q15070) | 0.014 | -0.01 | 0.018 | 0 | 0.009 |
| NSDHL (UniProt Q15738) | 0.029 | 0.047 | 0.019 | 0 | -0.034 |
| NUMB (UniProt P49757) | 0 | 0.035 | 0.046 | 0.023 | -0.009 |
| NFYB (UniProt P25208) | -0.015 | -0.119 | -0.165 | -0.048 | 0.057 |
| NUCKS1 (UniProt Q9H1E3) | 0.044 | -0.053 | 0.032 | -0.029 | -0.007 |
| MRPS18B (UniProt Q9Y676) | -0.055 | -0.113 | -0.041 | 0.127 | -0.078 |
| OXSR1 (UniProt O95747) | -0.039 | 0.048 | 0.096 | -0.003 | -0.03 |
| OTUD6B (UniProt Q8N6M0) | -0.051 | 0.022 | 0.11 | 0.03 | -0.153 |
| NAPG (UniProt Q99747) | -0.036 | 0.044 | 0.073 | -0.023 | -0.077 |
| MORC3 (UniProt Q14149) | -0.043 | 0.014 | 0.132 | 0.017 | 0.062 |
| NOP2 isoform 4 (UniProt P46087) | 0.184 | -0.494 | -0.694 | 0.409 | -0.009 |
| NOP56 (UniProt O00567) | 0.045 | -0.289 | -0.281 | 0.154 | 0.024 |
| MIS12 (UniProt Q9H081) | -0.02 | 0.013 | 0.064 | -0.117 | -0.022 |
| MLST8 (UniProt Q9BVC4) | -0.038 | 0.062 | 0.082 | -0.05 | -0.071 |
| NSMCE4A (UniProt Q9NXX6) | 0.123 | 0.03 | -0.088 | -0.037 | -0.014 |
| MNAT1 (UniProt P51948) | 0.011 | 0.088 | 0.005 | 0.033 | 0.068 |
| MSH6 (UniProt P52701) | -0.24 | 0.08 | 0.127 | -0.056 | -0.008 |
